Bioassay records: PubChem, National Center for Advancing Translational Sciences (NCATS)
NPC1 promoter act: activates the NPC1 promoter; Huh7 NPC1 promoter luciferase reporter, 24 h; Potency, µM (series often up to 9.22 µM), for the others: at the highest dose activation, actives largely listed as activators; 320,000 compounds, 2.4% hits; further: % of control where 0% means no effect; nearly all actives have a fitted effect of over 60% in size
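Compounds in DMSO were transferred onto Huh7 NPC1-luciferase reporter cells pre-incubated 2 h; after 24 h at 37 °C, Amplite reagent was dispensed and luminescence recorded 10 min later.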
SMN2 splice enh: SMN2 splice variant enhancement; HEK293 SMN2-luciferase splicing reporter, luminescence, 30-36 h; Potency, µM (doses to about 46.1 µM), inactives show top-dose activity change, positive = activation, usual class: activators; 210,000 compounds, 2.8% hits; AID 1458; further: % of control where 0% means no effect; nearly all actives have a fitted effect of over 55% in size
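qHTS luciferase splicing reporter: luminescence rises when SMN2 exon 7 is included in transfected HEK293 cells. Compound exposure lasted 30-36 h at 37C, with 4.5 mM final sodium butyrate as control, followed by a ONE-Glo read.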
Luc counter: counter-screen: inhibitors of Kinase-Glo firefly luciferase | Kinase-Glo luciferase, ATP luminescence, 8 min | Potency, µM (titrated, usually from 38.3 µM), without a hit: top-dose activity change, negative = inhibition, most hits filed as inhibitors | 200,000 compounds, 0.28% hits | AID 1379; further: on the % scale 0 is the no-effect control and ±100 the full control effect; nearly all actives have a fitted effect of over 60% in size
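Recombinant Kinase-Glo luciferase, 10 uM ATP (linear range), luciferin; imidazole pH 7.2 / KCl / MgCl2 / Tween / BSA buffer; 8 min RT; luminescence.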
FLuc counter: inhibits or activates purified firefly luciferase, miR-21 counter-screen; Potency, µM (highest dose often 57.5 µM), inactives show top-dose activity change, negative = inhibition, usual class: inhibitors; 360,000 compounds, 6.9% hits; purified FLuc, Km substrates, luminescence inhibition; P08659;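 further: plate controls were vehicle for no effect and reference inhibitor for full effect; nearly all actives have a fitted effect of over 55% in size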
Target sequence (P08659 whole entry, looked up): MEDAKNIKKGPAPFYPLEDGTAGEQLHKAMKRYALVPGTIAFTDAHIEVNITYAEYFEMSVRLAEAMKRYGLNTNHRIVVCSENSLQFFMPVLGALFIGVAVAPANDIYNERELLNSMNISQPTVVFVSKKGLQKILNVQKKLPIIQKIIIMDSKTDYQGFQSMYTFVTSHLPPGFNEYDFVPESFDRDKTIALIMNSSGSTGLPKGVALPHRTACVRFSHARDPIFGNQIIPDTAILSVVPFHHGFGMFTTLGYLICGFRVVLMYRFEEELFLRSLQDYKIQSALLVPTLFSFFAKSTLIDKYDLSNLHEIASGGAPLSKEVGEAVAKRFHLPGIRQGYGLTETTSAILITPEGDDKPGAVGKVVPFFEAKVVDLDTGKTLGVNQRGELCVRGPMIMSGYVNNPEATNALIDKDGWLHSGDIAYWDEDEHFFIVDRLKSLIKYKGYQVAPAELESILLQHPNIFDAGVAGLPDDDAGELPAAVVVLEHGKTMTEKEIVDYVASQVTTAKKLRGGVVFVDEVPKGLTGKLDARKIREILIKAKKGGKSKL
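Biochemical qHTS of compounds, final roughly 60 µM downward over six points, against 10 nM purified firefly luciferase using Km concentrations of substrates (10 uM D-luciferin, 10 uM ATP) in Tris acetate pH 7.5 buffer; luminescence output.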
ELG1 genotox: induces genotoxicity in HEK293T cells with luciferase-tagged ELG1 | HEK293T ELG1-luciferase reporter, luminescence, 16 h | Potency, µM (highest dose often 46 µM), for inactives: at the highest dose activity change, positive = activation, hits mostly activators | 330,000 compounds, 1.3% hits; further: % of control where 0% means no effect; nearly all actives have a fitted effect of over 60% in size
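Cells (2,000/well) expressing the ELG1-luciferase fusion are dosed by pin tool and kept 16 hr at 37 °C, 5% CO2. Signal comes from ONE-Glo luciferase reagent after 30 min at room temperature.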
Rab9 prom act: Rab9 promoter activation; Huh7 Rab9 promoter-luciferase reporter, luminescence, 24 h; Potency, µM (series often up to 9.22 µM), inactives show top-dose activation, negative = inhibition, usual class: activators; 320,000 compounds, 2.8% hits; AID 485297; further: % of control where 0% means no effect; nearly all actives have a fitted effect of over 60% in size
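Measured in stably transfected Huh7 cells bearing a Rab9 promoter–luciferase construct: 24 h compound treatment at 37 °C, followed by luminescence detection.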
* marks the source's active call; other numbers are inactive results; ? = inconclusive; nt = no result given; [ ] = remark or other dose. Shown are actives, neighbours in structure and some others; about 7.4% of the full set was active somewhere. The call rests on the fitted dose curve; in most records, active means well fitted curve in the direction sought with a large enough effect; inconclusive means small, poorly fitted or top-dose-only effect, or another doubt; inactive means no such curve, though single readings can be large; an effect the other way counts as inactive or inconclusive. Potency means the concentration at half of the fitted maximal effect.

SMILES | NPC1 promoter act | SMN2 splice enh | Luc counter | FLuc counter | ELG1 genotox | Rab9 prom act
CCOc1ccc2nc(-c3ccccc3)[nH]c2c1 | 0.79µM* | 14µM* | ? | 1.1µM* | ? | ?
CC(C)(C)c1cc(N2CCOCC2)n2ncc(-c3ccc(Cl)cc3)c2n1 | -4% | nt | nt | ? | 1% | 12%
Cc1nn(-c2ccc(N3CCCCC3)nn2)c(C)c1CCC(=O)Nc1ccccc1F | ? | nt | nt | 19µM* | 0% | ?
CCOc1cccc2cc(-c3cn4c(n3)sc3ccccc34)c(=O)oc12 | nt | nt | nt | 0.48µM* | nt | nt
O=C(COc1cccc2cccnc12)Nc1ccccc1 | ? | ? | -1% | 21µM* | 11% | 4µM*
CCCc1ccc(-c2ccc(C(=O)Oc3ccc(OCC)cc3)cc2)nc1 | nt | 4% | nt | -19% | nt | nt
CCNC(=S)NNC(=O)c1csc(C(C)C)c1 | 22% | 11µM* | -4% | -23% | 14% | ?
COc1cccc(C(=O)O/N=C(\N)c2ccccn2)c1 | 2.5µM* | nt | nt | 0.076µM* | ? | 3.2µM*
CCn1cc(C(=O)OCC(=O)Nc2cccc(Cl)c2C)c(=O)c2ccc(C)nc21 | nt | -3% | nt | 4% | nt | nt
Cc1ccc(C)c(COC(=O)c2cccc(S(=O)(=O)N3CCCC3)c2)c1 | -1% | nt | nt | 5% | -4% | 0%
O=c1[nH]c(=O)c2cc([N+](=O)[O-])cc([N+](=O)[O-])c2[nH]1 | -5% | -4% | 4% | ? | -3% | -21%
COC(=O)CN1C(=O)CSc2ccc(S(=O)(=O)Nc3c(C)cc(C)cc3C)cc21 | nt | nt | nt | 5% | nt | nt
CCOC(=O)C/C(=N\Nc1ncnc2ccccc12)c1ccccc1 | 17% | nt | nt | ? | 5% | ?
C=CCOC(=O)N[C@H](/C(C(=O)OC)=C(\C)NCc1ccccc1)c1cccc(OC)c1 | nt | -13% | 0% | nt | nt | nt
Cc1nn(CC(=O)NCc2ccc(N(C)C)cc2)c(=O)c2c(C)n(-c3ccc(Cl)cc3)nc12 | nt | nt | nt | -9% | nt | nt
COc1cc(/C=C/C(=O)c2cccs2)cc(OC)c1OC | nt | nt | -4% | nt | nt | nt
CC(C)N(Cc1nc(-c2ccc(Cl)cc2)no1)C(=O)c1ccco1 | nt | -26% | nt | -6% | nt | nt
Fc1ccccc1CSc1nnc(-c2cccnc2)o1 | 4µM* | ? | -3% | 17µM* | ? | 3.2µM*
CC(=O)N1CCc2cc(Br)cc(S(=O)(=O)CCC(=O)N3CCN(c4ccc(F)cc4)CC3)c21 | nt | -10% | nt | -7% | nt | nt
Cc1ccc(-c2cc(C(=O)Nc3ccc(S(=O)(=O)Nc4ncccn4)cc3)c3ccccc3n2)cc1 | -1% | 17% | 3% | 6.7µM* | 10% | -6%
O=S(=O)(Nc1cccc(-c2ccc(N3CCCCCC3)nn2)c1)c1ccccc1 | nt | nt | nt | 7.6µM* | nt | nt
COc1ccc(O)c(C(=O)c2cc(SCC(=O)O)c3nc4sc5c(c4c(=O)n3c2)CCCC5)c1 | 2% | nt | nt | 6.7µM* | 4% | -3%
O=C(O)c1ccc2nc(-c3cc4cccc(O)c4oc3=O)[nH]c2c1 | 10% | nt | nt | 0.85µM* | nt | 24%
CN1C(=O)/C(=C2\SC(N3CCCCCC3)=NC2=O)c2ccccc21 | ? | 9% | -9% | 2.7µM* | ? | 3.5µM*
Cc1ccc(OCC(=O)NS(=O)(=O)c2ccc(Cl)cc2)cc1 | 1% | nt | nt | 1% | 8% | -7%
SMILES | NPC1 promoter act | SMN2 splice enh | Luc counter | FLuc counter | ELG1 genotox | Rab9 prom act
COC(=O)c1ccc2c(c1)NC(=O)CS2 | -6% | 3% | -1% | -2% | -1% | -5%
COc1ccc(CNC(=O)CSc2ncc3c(n2)-c2ccc(Cl)cc2N(Cc2ccc(F)cc2)S3(=O)=O)cc1OC | nt | nt | nt | 0% | nt | nt
CC(C)(C)c1ccc(C(=O)Nc2ccc(S(=O)(=O)Nc3cnc4ccccc4n3)cc2)cc1 | 1% | nt | nt | 13µM* | 3% | 0%[1.84 µM]
COc1cccc(CNC(=O)C(=O)NCC(c2ccc3c(c2)OCO3)N2CCOCC2)c1 (stereo not given) | nt | nt | nt | 0% | nt | nt
N#Cc1c(N2CCOCC2)nsc1-c1ccc(C(F)(F)F)cc1 | ? | nt | nt | 7.6µM* | ? | ?
CCc1ccc(-c2cn3c(n2)sc2cc(C(=O)NCCc4ccc(OC)cc4OC)ccc23)cc1 | nt | nt | nt | 5% | nt | nt
COc1cccc(NC(=O)COc2ccc3c(c2)CCC3)c1 | 5% | -1% | 1% | 15µM* | 17% | 1%
Cn1c2ccccc2c(=O)c2cc(C#Cc3ccsc3)ccc21 | ? | nt | nt | 2.4µM* | 10% | 2.8µM*
Cn1c(=O)oc2cc(S(=O)(=O)NC(Cc3ccccc3)C(=O)Nc3ccc(F)c(Cl)c3)ccc21 (stereo not given) | nt | 5% | nt | -2% | nt | nt
O=C(/C=C(\O)c1ccccc1)C(=O)NNC(=O)c1ccccc1[N+](=O)[O-] | 11% | nt | nt | 2% | 2% | 1%
COc1cnc(-c2ccccn2)nc1N(C)c1ccccc1 | 0% | nt | nt | 11µM* | 21% | 1%[1.84 µM]
O=C(Nc1ccccc1)N1CCC2(CC1)CCN(C(=O)c1ccncc1)CC2 | nt | 5% | -4% | nt | nt | nt
COc1cccc(CNC(=O)C2=C(C)C(=O)OC23CCN(C(C)=O)CC3)c1OC | nt | nt | nt | 3% | nt | nt
Cc1noc(NS(=O)(=O)c2ccc(N/C=C\C(=O)c3cccc4ccccc34)cc2)c1C | 2% | -15% | 1% | 13µM* | 10% | 11%
O=c1oc2ccccc2cc1-c1ccc(O)cc1O | -1% | 2% | -3% | ? | 5% | -2%
CCOC(=O)c1sc(NC(C)=O)cc1C | 0% | 2% | 0% | -10% | -1% | -2%
CC(C)(C)CC(=O)NCC(c1ccc2c(c1)OCO2)N1CCN(c2ccccc2)CC1 (stereo not given) | nt | nt | nt | 5% | nt | nt
CC(C)COC(=S)Nc1ccccc1 | 0% | -9% | 6% | 17µM* | ? | 2%
Cc1nn2c(=O)c3c4c(sc3nc2n1-c1ccccc1)COC(C)(C)C4 | -1% | nt | nt | 2% | -8% | 3%
Cc1c(NC(=O)c2ccc(Br)o2)cccc1-c1nc2ccccc2o1 | nt | 10% | nt | -8% | nt | nt
N#C/C(=C\c1cccnc1)c1nc2c(s1)CCCC2 | 3.5µM* | 13µM* | 1% | 12µM* | 16µM* | 4µM*
COc1ccccc1NC(=O)N1CCN(c2nnc(C)c3c(C)n(-c4ccccc4)nc23)CC1 | nt | nt | nt | -3% | nt | nt
